Test results from PubChem BioAssay (Tox21).
Values joined by “and” are separate entries in the source; they are usually repeats but may differ in a detail not shown here. Equal values may be shown once. Inconclusive results are not listed. A call without a number means that no potency is given here. Some compounds were tested as several samples or in several runs, with calls that do not always agree. Active and inactive are the calls of the source. Unless noted, calls follow the shape of the dose curve; as a rule, active = well fitted curve in the direction sought with a large enough effect in the repeat runs; inconclusive = weak or mixed curves; inactive = no such curve, though single readings can be large; an effect the other way counts as inactive or inconclusive.

Tests used:
[1] = qHTS assay to identify small molecule antagonists of the thyroid receptor (TR) signaling pathway - cell viability counter screen (AID 743064); also: nearly all actives have a fitted effect of over 50% in size; also: potency is read from the fitted curve at half-maximal effect
How it was run: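 Fluorescence from CellTiter-Fluor, added after 23.5 h exposure at 37 °C, reported viability of GH3.TRE-Luc cells co-treated with compound and 1 nM T3. Measured in the same wells as the luciferase TR readout.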

[2] = qHTS assay to identify small molecule antagonists of the thyroid receptor (TR) signaling pathway (AID 743065); also: nearly all actives have a fitted effect of over 55% in size; also: potency is read from the fitted curve at half-maximal effect; as to activity, negative = inhibition: series mostly up to about 70 µM
How it was run: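 GH3.TRE-Luc rat pituitary cells carrying two TR response elements driving luciferase were plated for 4 h, given compound plus 1 nM T3 (final), and incubated 23.5 h at 37 C. ONE-Glo luminescence measured reporter inhibition; CellTiter-Fluor fluorescence tracked cytotoxicity.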

[3] = system: thyroid hormone receptor (rat, GH3 cells); test: qHTS assay to identify small molecule agonists of the thyroid receptor (TR) signaling pathway (AID 743066; calls by dose curve)
[4] = target: Estrogen receptor (Homo sapiens) (UniProt P03372); test: qHTS assay to identify small molecule antagonists of the estrogen receptor alpha (ER-alpha) signaling pathway (AID 743069; active = well fitted curve in the direction sought with a large enough effect in the signal ratio in the repeat runs, not every such curve was filed as active; the % refers to the signal ratio)
How it was run: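 A 17beta-estradiol challenge was applied right after compound transfer to ER-alpha-UAS-bla HEK293 cells previously kept in charcoal-stripped serum. Plates stood 18 hr at 37C and 5% CO2; fluorescence was read following 2 hr FRET substrate loading at room temperature.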

[5] = qHTS assay to identify small molecule antagonists of the estrogen receptor alpha (ER-alpha) signaling pathway - cell viability counter screen (AID 743074; calls by dose curve;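 also: HEK293 cells carrying ER-alpha-UAS-bla reporter stimulated with 17beta-estradiol; nearly all actives have a fitted effect of over 45% in size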)
[6] = target: Estrogen receptor (Homo sapiens) (UniProt P03372); test: qHTS assay to identify small molecule agonists of the estrogen receptor alpha (ER-alpha) signaling pathway (AID 743075; calls by dose curve;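 also: HEK293 GripTite cells with ER-alpha and UAS-driven beta-lactamase reporter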; also: potency is read from the fitted curve at half-maximal effect)
[7] = target: Estrogen receptor (Homo sapiens) (UniProt P03372); test: qHTS assay to identify small molecule agonists of the estrogen receptor alpha (ER-alpha) signaling pathway using the BG1 cell line (AID 743079); also: nearly all actives have a fitted effect of over 20% in size; also: potency is read from the fitted curve at half-maximal effect
[8] = qHTS assay to identify small molecule antagonists of the estrogen receptor alpha (ER-alpha) signaling pathway using the BG1 cell line (AID 743080; calls by dose curve;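 also: BG1 cells stimulated with 17beta-estradiol alongside compound; nearly all actives have a fitted effect of over 25% in size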; also: potency is read from the fitted curve at half-maximal effect)
How it was run: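 After 5 days in phenol-red-free 10% charcoal-stripped FBS medium, BG1-Luc-4E2 cells were seeded, left 24 h at 37 C, co-treated with compounds and 17beta-estradiol for 21.5 h, then assayed for viability and luciferase.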

[9] = qHTS assay to identify small molecule antagonists of the estrogen receptor alpha (ER-alpha) signaling pathway using the BG1 cell line - cell viability counter screen (AID 743081);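 also: compound given together with 17beta-estradiol as the ER stimulus; nearly all actives have a fitted effect of over 45% in size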; also: potency is read from the fitted curve at half-maximal effect
Aromatase (Homo sapiens) = Aromatase (Homo sapiens) (UniProt P11511); test: qHTS assay to identify aromatase inhibitors (AID 743083); also: series mostly up to about 70 µM; nearly all actives have a fitted effect of over 55% in size
Sequence of Aromatase (Homo sapiens) (P11511 whole entry, looked up): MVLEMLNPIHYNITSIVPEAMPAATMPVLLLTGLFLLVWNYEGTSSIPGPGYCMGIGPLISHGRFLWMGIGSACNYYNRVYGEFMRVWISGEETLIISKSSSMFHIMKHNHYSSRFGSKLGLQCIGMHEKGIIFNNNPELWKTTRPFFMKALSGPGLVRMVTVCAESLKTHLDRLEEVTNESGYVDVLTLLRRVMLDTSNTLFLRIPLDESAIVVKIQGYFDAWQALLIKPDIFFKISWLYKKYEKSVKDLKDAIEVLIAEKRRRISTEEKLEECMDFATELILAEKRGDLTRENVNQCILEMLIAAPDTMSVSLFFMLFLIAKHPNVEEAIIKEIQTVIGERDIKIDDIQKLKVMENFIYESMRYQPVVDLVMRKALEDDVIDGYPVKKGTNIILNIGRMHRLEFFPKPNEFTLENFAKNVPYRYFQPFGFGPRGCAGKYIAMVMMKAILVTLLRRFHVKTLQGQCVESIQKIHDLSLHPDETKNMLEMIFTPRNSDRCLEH

Sequence of Estrogen receptor (Homo sapiens) (P03372 whole entry, looked up): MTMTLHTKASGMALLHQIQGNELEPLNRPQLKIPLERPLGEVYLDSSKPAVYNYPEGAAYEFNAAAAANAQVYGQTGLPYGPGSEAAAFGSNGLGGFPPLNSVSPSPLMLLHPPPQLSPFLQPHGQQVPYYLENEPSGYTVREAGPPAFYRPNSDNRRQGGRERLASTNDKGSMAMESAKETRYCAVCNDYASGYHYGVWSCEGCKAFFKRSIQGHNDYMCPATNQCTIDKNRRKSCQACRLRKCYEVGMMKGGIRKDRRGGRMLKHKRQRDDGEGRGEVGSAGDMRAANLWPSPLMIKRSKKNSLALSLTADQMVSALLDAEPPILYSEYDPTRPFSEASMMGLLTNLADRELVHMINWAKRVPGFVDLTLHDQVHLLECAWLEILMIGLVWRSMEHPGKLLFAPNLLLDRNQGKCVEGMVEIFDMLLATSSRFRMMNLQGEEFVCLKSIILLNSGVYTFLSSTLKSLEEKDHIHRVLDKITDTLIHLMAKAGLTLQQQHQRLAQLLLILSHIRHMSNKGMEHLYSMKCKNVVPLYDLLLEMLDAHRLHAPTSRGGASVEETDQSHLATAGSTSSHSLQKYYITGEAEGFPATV

Structure (SMILES) | Potency [1] | Potency [2] | Potency [3] | Potency [4] | outcome [5] | Potency [6] | Potency [7] | Potency [8] | Potency [9] | Potency (Aromatase (Homo sapiens)) | activity change, negative = cytotoxic [1] | activity, negative = inhibition [2]
COc1ccc(NC(C)=O)cc1N | inactive | inactive | inactive | inactive | inactive | 54.7 µM [activator] (active) and inactive | 54.3 µM (active) and inactive | inactive | inactive | inactive |  | 
c1c[nH]cn1 | inactive | inactive | inactive | inactive | inactive | inactive | inactive | inactive | inactive | inactive |  | 
Cc1ccc(N(C)C)cc1 | inactive | inactive | inactive | inactive | inactive | inactive | 61.1 µM (active) | inactive | inactive | inactive |  | 
CC(c1cc2ccccc2s1)N(O)C(N)=O (stereo unspecified) | inactive | inactive | inactive | inactive | inactive | inactive | inactive | inactive | inactive | inactive |  | 
FC(F)(F)c1ccc(Cl)c(Cl)c1 | inactive | inactive | inactive | inactive | inactive | inactive | inactive | inactive | inactive | inactive |  | 
CC1=CCC2CC1C2(C)C (stereo unspecified) | inactive | inactive | inactive | inactive | inactive | inactive | inactive | inactive | inactive | inactive |  | 
CCCCCCCC(=O)OC | inactive | inactive | inactive | inactive | inactive | inactive | inactive | inactive | inactive | inactive |  | 
C=CCOC(=O)c1ccccc1C(=O)OCC=C | inactive | inactive | inactive | inactive | inactive | inactive | inactive | inactive | inactive |  |  | 
CC(=O)CC(=O)Nc1ccccc1C | inactive | inactive | inactive | inactive | inactive | inactive | inactive | inactive | inactive | inactive |  | 
OC[C@H]1O[C@@](CO)(O[C@H]2O[C@H](CO)[C@@H](O)[C@H](O)[C@H]2O)[C@@H](O)[C@@H]1O | inactive | inactive | inactive | inactive | inactive | inactive | inactive | inactive | inactive | inactive |  | 
O=C(OCCOCCOC(=O)c1ccccc1)c1ccccc1 | inactive | inactive | inactive | inactive | inactive | inactive | inactive | inactive | inactive | inactive |  | 
COS(C)(=O)=O | inactive | inactive | inactive | inactive | inactive | inactive | inactive | inactive | inactive | inactive |  | 
O=S1(=O)CC=CC1 | inactive | inactive | inactive | inactive | inactive | inactive | inactive | inactive | inactive | inactive |  | 
C#CCN(C)Cc1ccccc1 | inactive | inactive | inactive | inactive | inactive | inactive | inactive | inactive | inactive | inactive |  | 
CC(C)(N)CO | inactive | inactive | inactive | inactive | inactive | inactive | inactive | inactive | inactive | inactive |  | 
CCCCCCCCCC | inactive | inactive | inactive | inactive | inactive | inactive | inactive | inactive | inactive | inactive |  | 
CCCCN(CCCC)CCCC | inactive | inactive | inactive | inactive | inactive | inactive | inactive | inactive | inactive | inactive |  | 
Cc1cnc(C(=O)NCCc2ccc(S(=O)(=O)NC(=O)NC3CCCCC3)cc2)cn1 | inactive | inactive | inactive | inactive | inactive | inactive | inactive | inactive | inactive |  |  | 
O=S(=O)(O)c1ccc2ccccc2c1 | inactive | inactive | inactive | inactive | inactive | inactive | inactive | inactive | inactive | inactive |  | 
CCCCCOC(C)=O | inactive | inactive | inactive | inactive | inactive | inactive | inactive | inactive | inactive | inactive |  | 
c1ccc2scnc2c1 | inactive | inactive | inactive | inactive | inactive | inactive | inactive | inactive | inactive | inactive |  | 
CCCCCCCCCCCCS | inactive | inactive | inactive | inactive | inactive | inactive | inactive | inactive | inactive | inactive |  | 
CCC(O)OC(O)CC (stereo unspecified) | inactive | inactive | inactive | inactive | inactive | inactive | inactive | inactive | inactive | inactive |  | 
C=C(C)C(=O)Nc1ccc(Cl)c(Cl)c1 | inactive | 49.1 µM (active) and 54.3 µM (active) | inactive | inactive | inactive | inactive | inactive | 69.3 µM (active) and 68.3 µM (active) | inactive | inactive |  | 
O=C(O)c1cc(O)c(O)c(O)c1 | inactive and 55 µM (active) | inactive | inactive | inactive | inactive | inactive | inactive | inactive | inactive | inactive |  | 

Structure (SMILES) | Potency [1] | Potency [2] | Potency [3] | Potency [4] | outcome [5] | Potency [6] | Potency [7] | Potency [8] | Potency [9] | Potency (Aromatase (Homo sapiens)) | activity change, negative = cytotoxic [1] | activity, negative = inhibition [2]
CCCCC(CC)COC(=O)CCCCC(=O)OCC(CC)CCCC (stereo unspecified) | inactive | inactive | inactive | inactive | inactive | inactive | inactive | inactive | inactive | inactive |  | 
CC(C)c1ccc(S(=O)(=O)O)cc1 | inactive | inactive | inactive | inactive | inactive | inactive | inactive | inactive | inactive | inactive |  | 
CCN(CC)CCCC(C)Nc1ccnc2cc(Cl)ccc12 (stereo unspecified) |  | 26.6 µM (active) | inactive | inactive | inactive | inactive | inactive | inactive | inactive | inactive | -23.7% [at 8.44 µM] (inactive) | -19.4% [at 8.44 µM] (inactive)
Cc1ccc2oc(=O)ccc2c1 | inactive | inactive | inactive | inactive | inactive | inactive | inactive | inactive | inactive | inactive |  | 
O=C(O)CCCC[C@@H]1SC[C@@H]2NC(=O)N[C@@H]21 | inactive | inactive | inactive | inactive | inactive | inactive | inactive | inactive | inactive | inactive |  | 
CC(=O)Nc1cccc(O)c1 | inactive | inactive | inactive | inactive | inactive | inactive | inactive | inactive | inactive | inactive |  | 
COc1ccc(Nc2ccccc2)c(C)c1 | inactive | inactive | inactive | inactive | inactive | inactive | inactive | inactive | inactive | inactive |  | 
CCCCCCOCCO | inactive | inactive | inactive | inactive | inactive | inactive | inactive | inactive | inactive | inactive |  | 
CCCCCCCCCCCCCCO | inactive | inactive | inactive | inactive | inactive | inactive | inactive | inactive | inactive | inactive |  | 
CC(=O)c1ccccc1 | inactive | inactive | inactive | inactive | inactive | inactive | inactive | inactive | inactive | inactive |  | 
CCOC(=O)NNc1nncc2ccccc12 | inactive | inactive | inactive | inactive | inactive | inactive | inactive | inactive | inactive | inactive |  | 
Cc1cc(C)c(C)cc1C | inactive | inactive | inactive | inactive | inactive | inactive | inactive | inactive | inactive | inactive |  | 
O=C(O)CCCCCCCCCCC(=O)O | inactive | inactive | inactive | inactive | inactive | inactive | inactive and 61.1 µM (active) | inactive | inactive | inactive |  | 
Oc1cccc2ccccc12 | inactive | inactive | inactive |  | inactive |  |  |  | inactive |  |  | 
Nc1cc([N+](=O)[O-])ccc1O | 30.6 µM (active) and 60.8 µM (active) | inactive | inactive |  | inactive |  |  |  | 54.5 µM (active) | inactive |  | 
O=C(Oc1ccccc1)c1ccccc1 | inactive | inactive | inactive |  | inactive |  |  |  | inactive | inactive |  | 
OCC(CO)(CBr)CBr | inactive | inactive | inactive |  | inactive |  |  |  | inactive | inactive |  | 
COc1cc(Cc2cnc(N)nc2N)cc(OC)c1OC | inactive | inactive | inactive | inactive | inactive | inactive | inactive | inactive | inactive | inactive |  | 
COc1ccc2cc([C@H](C)C(=O)O)ccc2c1 | inactive | inactive | inactive |  | inactive |  |  |  | inactive |  |  | 
CN(C)CCCN | inactive | inactive | inactive | inactive | inactive | inactive | inactive | inactive | inactive | inactive |  | 
O=C(O)[C@H](O)[C@@H](O)[C@H](O)[C@H](O)CO | inactive | inactive | inactive |  | inactive |  |  |  | inactive | inactive |  | 
O=C(O)c1ccc2c(c1)C(=O)OC2=O | inactive | inactive | inactive | inactive |  | inactive | inactive | inactive | inactive | inactive |  | 
CC(C)CC(=O)CC(C)C | inactive | inactive | inactive |  | inactive |  |  |  | inactive |  |  | 
Cc1cccc(O)c1 | inactive | inactive | inactive | inactive |  | inactive | inactive | inactive | inactive | inactive |  | 
